Assay outcomes (PubChem BioAssay)
JMJD2A Tudor inh: JMJD2A Tudor domain (human) inhibition | O75164 | AlphaScreen JMJD2A-Tudor / H3K4me3 peptide binding | Potency, µM (doses to about 114 µM), for the others: at the top dose activity change, negative = inhibition, hits mostly inhibitors | 4.4% of 390,000 active | AID 504339; note: % is set by controls: 0 for no effect and ±100 for the full control effect; nearly all actives have a fitted effect of over 50% in size
BAZ2B inh: blocks human BAZ2B. AlphaScreen BAZ2B-H3K14Ac peptide displacement. Q9UIF8. Potency, µM (highest dose often 114 µM), for inactives: at the highest dose activity change, negative = inhibition, hits mostly inhibitors. 4.4% of 360,000 active; note: % is set by controls: 0 for no effect and ±100 for the full control effect; nearly all actives have a fitted effect of over 60% in size
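BAZ2B (50 nM) with biotin-H3(5-23)K14Ac peptide (50 nM) in PBS pH 7.4, 0.01% Tween-20, preformed 30 min, then compound 30 min at room temperature; top concentration 110uM. AlphaScreen streptavidin donor/nickel chelate acceptor beads (10 ug/mL final), 20 min dark, signal read.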
HP1b chromo inh: HP1-beta chromodomain-methylated histone interaction inhibition | AID 540317 | 0.56% of 390,000 active | Potency, µM (titrated, usually from 114 µM), without a hit: top-dose activity change, negative = inhibition, usual class: inhibitors | AlphaScreen HP1-beta / biotin-H3K9me3 peptide binding; note: nearly all actives have a fitted effect of over 70% in size
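AlphaScreen: HP1-beta (50 nM) preformed 30 min with biotin-H3(1-18)K9me3 peptide (50 nM) in PBS pH 7.4, 0.01% Tween-20. Compound added for 30 min at RT, then streptavidin donor/nickel chelate acceptor beads (10 ug/mL) for 30 min.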
L3MBTL1 inh: L3MBTL1 (human) inhibition | 0.66% of 230,000 active | Q9Y468 | AlphaScreen L3MBTL1–H3K9me1 peptide binding | Potency, µM (top dose mostly 57.1 µM), without a hit: top-dose activity, negative = inhibition, usual class: inhibitors; note: % is set by controls: 0 for no effect and ±100 for the full control effect; nearly all actives have a fitted effect of over 60% in size
Target sequence (Q9Y468 whole entry, looked up): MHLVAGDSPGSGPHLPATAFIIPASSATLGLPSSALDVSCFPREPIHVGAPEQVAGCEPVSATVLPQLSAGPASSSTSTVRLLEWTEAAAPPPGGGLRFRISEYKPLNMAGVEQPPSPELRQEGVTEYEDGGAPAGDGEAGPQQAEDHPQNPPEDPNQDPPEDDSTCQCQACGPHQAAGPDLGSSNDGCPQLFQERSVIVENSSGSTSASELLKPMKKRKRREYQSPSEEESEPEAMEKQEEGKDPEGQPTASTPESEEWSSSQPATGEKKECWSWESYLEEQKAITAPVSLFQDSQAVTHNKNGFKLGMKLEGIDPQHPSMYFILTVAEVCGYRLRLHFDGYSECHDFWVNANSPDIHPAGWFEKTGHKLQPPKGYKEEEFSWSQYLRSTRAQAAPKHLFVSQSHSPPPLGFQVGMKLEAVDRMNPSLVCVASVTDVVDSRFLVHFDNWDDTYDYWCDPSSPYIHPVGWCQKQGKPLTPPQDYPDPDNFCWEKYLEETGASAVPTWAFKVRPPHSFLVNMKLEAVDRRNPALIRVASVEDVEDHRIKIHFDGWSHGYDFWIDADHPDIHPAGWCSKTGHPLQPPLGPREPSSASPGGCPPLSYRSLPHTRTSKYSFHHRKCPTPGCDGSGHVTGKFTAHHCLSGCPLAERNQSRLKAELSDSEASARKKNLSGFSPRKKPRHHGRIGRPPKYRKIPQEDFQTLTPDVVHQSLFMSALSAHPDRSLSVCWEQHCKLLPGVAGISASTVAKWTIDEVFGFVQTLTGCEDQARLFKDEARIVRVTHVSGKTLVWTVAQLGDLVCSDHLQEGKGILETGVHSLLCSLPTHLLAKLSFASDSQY
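First, the protein-peptide complex forms for 30 min at room temperature (L3MBTL1 50 nM, biotinylated H3K9me1 peptide 75 nM). Next, compounds are pin-transferred and incubated 30 min. Finally, AlphaScreen beads are added and read after 30 min.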
G9a block: G9a (human) methyltransferase inhibition. Potency, µM (titrated, usually from 102 µM), for inactives: at the top dose activity, negative = inhibition, actives largely listed as inhibitors. G9a H3K9 monomethylation, AlphaScreen, 2 h. Q96KQ7. 8.8% of 350,000 active; note: % is set by controls: 0 for no effect and ±100 for the full control effect; nearly all actives have a fitted effect of over 75% in size
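AlphaScreen read-out: biotin-H3K9 peptide (500 nM) methylation by 20 nM enzyme with 20 uM SAM, 2 h at room temperature after 15 min compound preincubation; anti-monomethyl H3K9 antibody plus donor/acceptor beads, 10 min dark.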
Active calls of the source: *; [ ] = dose if it differs, or a comment. Shown are actives, neighbours in structure and some others; about 11% of the full set was active somewhere. Calls come from the whole dose curve; as a rule, active = well fitted inhibition curve with a large enough effect; inconclusive = small, poorly fitted or top-dose-only effect; inactive = no such curve, though single readings can be large or run the other way. Potency is the fitted concentration of half-maximal effect.

How did CCSc1ncc(Cl)c(C(=O)Nc2ccc(S(=O)(=O)N(C)c3ccccc3)cc2)n1 do in these assays?
JMJD2A Tudor inh: -28%; BAZ2B inh: -16%; HP1b chromo inh: 18%; G9a block: -21%[59 µM]

How did Cn1c(=O)oc2cc(S(=O)(=O)NCCC(=O)Nc3ccc(F)cc3F)ccc21 do in these assays?
JMJD2A Tudor inh: 3%; BAZ2B inh: -1%; HP1b chromo inh: 35%; G9a block: 1%[59 µM]

How did Cc1c(OCC(=O)NC(Cc2ccc(Cl)cc2)C(=O)O)ccc2c1oc(=O)c1ccccc12 (stereo not given) do in these assays?
JMJD2A Tudor inh: -30%; BAZ2B inh: 56µM*; HP1b chromo inh: 14%; G9a block: -1%[12.7 µM]

What do the screens show for `CN1CCN(c2ccccc2NC(=O)c2ccc(N3CCCC3)c([N+](=O)[O-])c2)CC1`?
JMJD2A Tudor inh: 56µM*; BAZ2B inh: inconclusive; HP1b chromo inh: inconclusive; L3MBTL1 inh: -12%; G9a block: 50µM*

Results for CS(=O)(=O)c1ccc2sc(NC(=O)c3cc4ccccc4o3)nc2c1 ?
JMJD2A Tudor inh: 1%; BAZ2B inh: -13%; HP1b chromo inh: 25%; G9a block: 40µM*

What do the screens show for `CC1=C(C(=O)OC(C)C)C(c2ccco2)NC(=O)N1` (stereo not given)?
JMJD2A Tudor inh: inconclusive; BAZ2B inh: inconclusive; HP1b chromo inh: 9%; L3MBTL1 inh: inconclusive; G9a block: -10%[59 µM]

How did CC[C@@H]1C(c2cccc(C)c2)=NN(c2ccc(Br)cc2)[C@H]1C(=O)N1CCOC1=O do in these assays?
G9a block: 113%[59 µM]

Results for CCN1/C(=C/C(=O)c2ccco2)Sc2ccccc21 ?
JMJD2A Tudor inh: -3%; BAZ2B inh: inconclusive; HP1b chromo inh: 69%; L3MBTL1 inh: 28%; G9a block: inconclusive

Results for Cc1cccc(NC(=O)NNC(=O)c2ccc(C)c([N+](=O)[O-])c2)c1 ?
JMJD2A Tudor inh: -4%; BAZ2B inh: 1%; HP1b chromo inh: 42%; L3MBTL1 inh: 1%

How did COc1ccc(CC2(C)OC(c3ccc(C)c([N+](=O)[O-])c3)=NN2C(C)=O)cc1 (stereo not given) do in these assays?
JMJD2A Tudor inh: 79µM*; BAZ2B inh: -37%; HP1b chromo inh: 71µM*; L3MBTL1 inh: -26%; G9a block: inconclusive

How did Cc1cc(C)n(CC(C)C(=O)O)n1 (stereo not given) do in these assays?
JMJD2A Tudor inh: -13%; BAZ2B inh: 79µM*; HP1b chromo inh: 8%; L3MBTL1 inh: -2%

How did O=C(Nc1ccccc1)C12CC1/C(=N\O)c1ccccc1O2 (stereo not given) do in these assays?
G9a block: 27%[59 µM]

What do the screens show for `O=C(CCl)N1N=C(c2ccco2)CC1c1ccco1` (stereo not given)?
JMJD2A Tudor inh: 45µM*; BAZ2B inh: 45µM*; HP1b chromo inh: 50µM*; G9a block: 50µM*

How did Cc1ccc(-c2nnc(SCC(=O)NCC3CCCO3)n2C)cc1 (stereo not given) do in these assays?
JMJD2A Tudor inh: -9%; BAZ2B inh: 7%; HP1b chromo inh: 7%; G9a block: -42%[59 µM]

Results for COC(=O)Cn1c(=O)oc2ccc(C)cc21 ?
JMJD2A Tudor inh: 32µM*; BAZ2B inh: 0%; HP1b chromo inh: -14%; L3MBTL1 inh: 1%; G9a block: -30%

What do the screens show for `COc1ccc(-c2nc(SCC(=O)NCCc3ccc(OC)c(OC)c3)n[nH]2)cc1`?
JMJD2A Tudor inh: -14%; BAZ2B inh: 2%; HP1b chromo inh: 19%[57 µM]; G9a block: 13%[59 µM]

How did COc1ccccc1NC(=O)c1oc2ccccc2c1NC(=O)c1cccc(OC)c1OC do in these assays?
JMJD2A Tudor inh: 2%; BAZ2B inh: -1%; HP1b chromo inh: 88%; G9a block: 26%[59 µM]

Results for COc1cccc2c1C(=O)c1c(O)c3c(c(O)c1C2=O)C[C@@](O)(C(=O)CO)C[C@@H]3OC1C[C@@H](N)[C@H](O)[C@H](C)O1 (stereo not given in full) ?
G9a block: 14µM*

Results for COc1cc(/C=N/n2cnnc2)ccc1OCCOc1ccccc1 ?
JMJD2A Tudor inh: -21%; BAZ2B inh: -3%; HP1b chromo inh: 17%; L3MBTL1 inh: 1%; G9a block: -24%

What do the screens show for `COC(=O)c1ccc2c(=O)[nH]c(CSc3nc(-c4ccc(F)cc4)cs3)nc2c1`?
JMJD2A Tudor inh: -6%; BAZ2B inh: -6%; HP1b chromo inh: 6%; L3MBTL1 inh: -8%; G9a block: inconclusive

Results for CCOCCN1CCN(C(=O)CN2CCCC2=O)CC1 ?
JMJD2A Tudor inh: inconclusive; BAZ2B inh: 89µM*; HP1b chromo inh: 8%; L3MBTL1 inh: 5%; G9a block: 7.9µM*

Results for Cc1cc2nc(-c3ccc(SCc4ccc(C(=O)O)cc4)nc3)[nH]c2cc1C ?
JMJD2A Tudor inh: inconclusive; BAZ2B inh: 32µM*; HP1b chromo inh: 2%; L3MBTL1 inh: -3%; G9a block: 32µM*

Results for COc1cc(NC(C)=O)c2ncccc2c1NC(C)=O ?
JMJD2A Tudor inh: -16%; BAZ2B inh: 2%; HP1b chromo inh: 22%; G9a block: 6%

What do the screens show for `CN(C)c1ccc(N/C(=N\S(=O)(=O)c2cccs2)c2ccccc2)cc1`?
JMJD2A Tudor inh: 45µM*; BAZ2B inh: 45µM*; HP1b chromo inh: inconclusive; L3MBTL1 inh: inconclusive; G9a block: 4.5µM*

Results for O=C(O)CNC(=O)CC1S/C(=N/N=C/c2ccccc2O)NC1=O (stereo not given) ?
JMJD2A Tudor inh: inconclusive; BAZ2B inh: 50µM*; HP1b chromo inh: 14%; G9a block: 8%

Results for CCOC(=O)c1ccc(NC(=O)C2CCN(S(=O)(=O)Cc3ccccc3)CC2)cc1 ?
JMJD2A Tudor inh: 42%; BAZ2B inh: 41%; HP1b chromo inh: 113%; G9a block: 44%[59 µM]

Results for O=c1c(-c2nc3ccccc3s2)cccn1Cc1ccc(Cl)cc1 ?
JMJD2A Tudor inh: 17%; BAZ2B inh: 30%; HP1b chromo inh: 58%; L3MBTL1 inh: 9%; G9a block: 90%

Results for Cc1ccc(C(=O)OCC(=O)Nc2ncc(Cl)cc2Cl)cc1NC(=O)c1ccco1 ?
JMJD2A Tudor inh: inconclusive; BAZ2B inh: -30%; HP1b chromo inh: 14%; G9a block: 45µM*

What do the screens show for `O=C(CSc1ccc(-c2ccccn2)nn1)c1ccccc1`?
JMJD2A Tudor inh: 7.1µM*; BAZ2B inh: 3.5µM*; HP1b chromo inh: 37%; G9a block: inconclusive

What do the screens show for `CC(C)OCCCn1c(=O)c2ccccc2n2c(CCC(=O)O)nnc12`?
JMJD2A Tudor inh: -11%; BAZ2B inh: -35%; HP1b chromo inh: 16%; G9a block: 2%
